# Reference: PubChem BioAssay (EPA / NIEHS)
# Results filed as inconclusive are left out. Activity calls are given as the source filed them. How the source made its calls, unless noted: active means hit-call score of the fitted dose curve at least 0.9, where 1 is the maximum; inactive means score below 0.9.
# Experiments:
# [1] = CCTE_Deisenroth_5AR_NBTE_donor: CCTE's 5alpha-reductase NanoBRET Target Engagement Assay […], Deisenroth Lab (AID 2284319); settings: actives raise or lower the signal
# Summary of the method: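 Donor NanoLuc luminescence at 460-20 nm is the read-out, serving artifact detection. Transiently expressed SRD5A2-NanoLuc in HEK293T; 5 h total chemical exposure, testosterone tracer added for the final 2 h; fitting bidirectional relative to DMSO baseline.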
# [2] = CCTE_Deisenroth_5AR_NBTE_acceptor: CCTE's 5alpha-reductase NanoBRET Target Engagement Assay - Autofluorescence Screen, Deisenroth Lab (AID 2284321); settings: actives raise or lower the signal;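 further: compound fluorescence in the acceptor channel under 460 nm excitation flags autofluorescence artifacts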
# Summary of the method: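 Autofluorescence counter-screen: chemicals at an assumed nominal 100 uM in DMSO were scanned in three independent runs with 460 nm excitation. Gain or loss of acceptor signal was fitted bidirectionally against DMSO.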
# SRD5A2 (gene 6716) = assay: CCTE_Deisenroth_5AR_NBTE_ratio: CCTE's 5alpha-reductase NanoBRET Target Engagement Assay - Ratio, Deisenroth Lab (AID 2284322); settings: actives raise or lower the signal
# Summary of the method: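 Reverse-transfect HEK293T with pNLF1-C-SRD5A2, express 20 h. Pre-incubate cells with chemical 3 h (8-point series, 10 nM - 29.9 uM, duplicate). Add testosterone tracer, 2 h more. Add substrate/inhibitor, read donor and acceptor emission.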
# IYD (gene 389434) = assay: CCTE_GLTED_hIYD: CCTE's human Iodotyrosine Deiodinase (xIYD) Inhibition Assay, Great Lakes Toxicology and Ecology Division (GLTED) Lab (AID 2284317; active means hit-call score of the fitted dose curve at least 0.9, where 1 is the maximum;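 further: cell-free human IYD enzyme made in baculovirus insect cells; iodide freed from monoiodotyrosine measured by cerium arsenite color change at 420 nm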)
# Summary of the method: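 Human IYD expressed in a baculovirus-insect cell system was incubated 3 h with monoiodotyrosine and test chemical. Released iodide, separated on Dowex columns, was quantified by the Sandell-Kolthoff reaction at 420 nm; plates were normalized to MNT and DMSO/NaOH controls.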
# [3] = TAMU_PeakParms_SingleDonor1434_Asystole: Texas A&M University (TAMU) 1.5-hr Human Induced Pluripotent Stem Cell (iPSC)-derived Cardiomyocytes Calcium (Ca+2) Flux Assay for Cardiotoxicity: Asystole (quiescence of beating) (AID 2284328; active means hit-call score of the fitted dose curve at least 0.9, where 1 is the maximum)
# Summary of the method: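 Average Ca2+-flux peak frequency (beats/s) was recorded in single-donor iPSC-derived cardiomyocytes after 90 min exposure (0.2–100 uM final, 0.5% DMSO). Asystole POD set as EC95 against DMSO, no preprocessing.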
smiles,measurement,setting,value
COC(=O)c1c(C)cc(O)c(C)c1O,outcome,[1],inactive
same,outcome,[2],inactive
same,outcome,SRD5A2 (gene 6716),inactive
CC1=NN(c2cc(S(=O)(=O)O)ccc2Cl)C(=O)C1N=Nc1ccccc1 (configuration not stated),outcome,[1],inactive
same,outcome,[2],inactive
same,AC50,SRD5A2 (gene 6716),10 µM (active)
CCCc1ccc(OC)cc1,outcome,[1],inactive
same,outcome,[2],inactive
same,outcome,SRD5A2 (gene 6716),inactive
CCN(CCC#N)c1ccc(N=Nc2c(Cl)cc([N+](=O)[O-])cc2Cl)cc1,AC50,IYD (gene 389434),152 µM (active)
same,outcome,[1],inactive
same,outcome,[2],inactive
same,AC50,SRD5A2 (gene 6716),10 µM (active)
CCCCC/C=C\C/C=C\CCCCCCCC(=O)OC,outcome,IYD (gene 389434),inactive
CCCCCCCCCCCCCOP(=O)(O)O,AC50,IYD (gene 389434),40.2 µM (active)
O=C(Nc1ccccc1)c1ccccc1O,outcome,IYD (gene 389434),inactive
O=C(O)CCCC[C@@H]1SC[C@@H]2NC(=O)N[C@@H]21,outcome,[3],inactive
